PI5P4K alpha inh – PI5P4K alpha (human) kinase inhibition; 1.2% of 330,000 active; PI5P4Kalpha enzyme, ADP-Glo luminescence, 60 min; active compounds read low; AID 652105; max response, %; P48426; active = max response of -50% or lower; inconclusive = between -30% and -50%; inactive = -30% or higher; also: value at the top dose of about 77 µM; % is scaled to controls: 0 for no effect and ±100 for the full control effect
Target sequence (P48426 whole entry, looked up): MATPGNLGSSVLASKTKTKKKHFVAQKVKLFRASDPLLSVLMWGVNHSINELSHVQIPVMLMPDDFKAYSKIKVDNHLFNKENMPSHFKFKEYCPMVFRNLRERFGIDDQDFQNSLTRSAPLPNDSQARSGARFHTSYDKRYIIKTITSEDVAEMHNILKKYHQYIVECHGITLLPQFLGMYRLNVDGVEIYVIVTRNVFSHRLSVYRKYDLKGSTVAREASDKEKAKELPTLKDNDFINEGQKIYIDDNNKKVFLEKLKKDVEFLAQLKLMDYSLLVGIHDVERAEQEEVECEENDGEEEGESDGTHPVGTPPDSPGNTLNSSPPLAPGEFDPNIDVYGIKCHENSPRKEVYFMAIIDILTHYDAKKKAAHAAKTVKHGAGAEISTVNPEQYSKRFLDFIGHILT
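Single end-point luminescence (ADP-Glo) quantified ADP from PI5P4Kalpha turnover; ATP 5 microM final, 1 h at RT, 0.1% CHAPS and 0.28 mM EGTA in HEPES pH 7.4.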
G9a inh – blocks human histone lysine methyltransferase G9a | Q96KQ7 | G9a H3K9 monomethylation, AlphaScreen, 2 h | Potency, µM (titrated, usually from 102 µM), for inactives: top-dose activity, negative = inhibition, hits mostly inhibitors | 8.8% of 350,000 active | AID 504332; also: potency is read from the fitted curve at half-maximal effect; % is scaled to controls: 0 for no effect and ±100 for the full control effect; nearly all actives have a fitted effect of over 75% in size
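Methyltransferase reactions run at room temperature for 2 h (20 nM enzyme, 500 nM biotin-H3K9 peptide, 20 uM SAM) after a 15 min compound preincubation; product detected by AlphaScreen beads and anti-H3K9me1 antibody.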
BAZ2B block – inhibitors of human BAZ2B bromodomain. Q9UIF8. AlphaScreen BAZ2B-H3K14Ac peptide displacement. Potency, µM (top dose mostly 114 µM), without a hit: at the highest dose activity change, negative = inhibition, hits mostly inhibitors. 4.4% of 360,000 active. AID 504333; also: potency is read from the fitted curve at half-maximal effect; % is scaled to controls: 0 for no effect and ±100 for the full control effect; nearly all actives have a fitted effect of over 60% in size
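AlphaScreen displacement of biotin-H3(5-23)K14Ac peptide (50 nM final) from BAZ2B (50 nM final) in PBS pH 7.4, 0.01% Tween-20; complex preformed 30 min RT, then compounds (top 110 uM) 30 min RT, beads 20 min dark.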
PLK1 PBD block – blocks phosphopeptide binding to human PLK1 polo-box domain; P53350; Plk1 PBD binding of FITC phosphopeptide, fluorescence polarization; Potency, µM, without a hit: max response, negative = inhibition, most hits filed as inhibitors; 2.8% of 360,000 active; also: potency is read from the fitted curve at half-maximal effect; series mostly up to about 57 µM; % is scaled to controls: 0 for no effect and ±100 for the full control effect; nearly all actives have a fitted effect of over 65% in size
HP1b binding inh – blocks HP1-beta chromodomain binding to methylated histone tails | Potency, µM (doses to about 114 µM), for inactives: at the highest dose activity change, negative = inhibition, most hits filed as inhibitors | AlphaScreen HP1-beta / biotin-H3K9me3 peptide binding | 0.56% of 390,000 active; also: potency is read from the fitted curve at half-maximal effect; nearly all actives have a fitted effect of over 70% in size
Target sequence (P83916 whole entry, looked up): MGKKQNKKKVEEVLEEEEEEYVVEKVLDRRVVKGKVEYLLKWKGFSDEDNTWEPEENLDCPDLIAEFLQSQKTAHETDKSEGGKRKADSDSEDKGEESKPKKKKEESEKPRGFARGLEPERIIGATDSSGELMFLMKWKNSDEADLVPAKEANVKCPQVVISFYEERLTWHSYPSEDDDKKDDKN
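Compound inhibition of the preformed complex between 50 nM HP1-beta and 50 nM biotinylated H3K9me3 peptide was read by AlphaScreen. Buffer was PBS pH 7.4 with 0.01% Tween-20. Incubations ran 30 min at room temperature, with 10 ug/mL donor/acceptor beads.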
JMJD2A Tudor – JMJD2A Tudor domain (human) inhibition | O75164 | AlphaScreen JMJD2A-Tudor / H3K4me3 peptide binding | Potency, µM (series often up to 114 µM), for inactives: at the highest dose activity change, negative = inhibition, most hits filed as inhibitors | 4.4% of 390,000 active; also: potency is read from the fitted curve at half-maximal effect; % is scaled to controls: 0 for no effect and ±100 for the full control effect; nearly all actives have a fitted effect of over 50% in size
Numbers without * were called inactive; ? = inconclusive; / = no result shown; ! = not confirmed by another sample; [ ] = remark or other dose. An excerpt weighted towards active compounds, which were near 12% of everything screened. Unless noted, calls follow the shape of the dose curve; as a rule, active = well fitted curve in the direction sought with a large enough effect; inconclusive = small, poorly fitted or top-dose-only effect, or another doubt; inactive = no such curve, though single readings can be large; an effect the other way counts as inactive or inconclusive.

SMILES | PI5P4K alpha inh | G9a inh | BAZ2B block | PLK1 PBD block | HP1b binding inh | JMJD2A Tudor
CCn1cc(C(=O)OCC(=O)Nc2c(C)cccc2C)c(=O)c2ccc(C)nc21 | 1.5 | 44.7µM* | -8.3% | -16.2% | 29.4% | -11.3%
C=CCOc1c(Br)cc(CNn2cn[nH]c2=S)cc1OC | -7.5 | -130.9%[59 µM] | -10.9% | -14.9% | 21.6% | 79.4µM*
COc1ccc(N=Cc2c(O)[nH]c3ccccc23)cc1 | / | -37.9%[59 µM] | -6.7% | 0.4% | 7.5% | -14.4%
Nc1nc(NCc2cccc(Cl)c2)c2[nH]cnc2n1 | / | / | / | / | 44.0% | -22.7%
CSCCC(NC(=O)c1ccccc1Cl)C(=O)Nc1cccc(S(=O)(=O)N2CCCC2)c1 (stereo not drawn) | 4.6 | 44.7µM* | -9.5% | 3.5% | 41.3% | -3.6%
O=C(CSc1cn(CC(=O)N2CCCC2)c2ccccc12)Nc1cc(C(F)(F)F)ccc1Cl | / | -4.0%[59 µM] | -16.5% | / | 15.7% | -23.4%
CC(/C=C/c1ccco1)=N\NC(=O)COc1ccc(C)c(C)c1 | -4.8 | 39.8µM* | ? | -7.3% | 14.7% | -33.3%
O=C(CNc1ccccc1Cl)c1ccc(Br)cc1 | 8.8 | 79.4µM* | 2.7% | -5.2% | 45.3% | -9.7%
C=CCNC(=S)N1CCN(c2ncc3c(=O)c(C(=O)O)cn(CC)c3n2)CC1 | / | / | -38.4% | -10.0% | 21.6% | 50.1µM*
O=C1/C(=C/c2cccc(Br)c2)SC(=S)N1CCC(=O)N(CCO)c1ccccc1 | 1.6 | / | ? | -2.0% | -24.0% | 31.6µM*
Cn1c(NCCc2ccccc2)cc(=O)n(C)c1=O | -13.8 | ? | 14.5% | 0.2% | 29.9% | 5.4%
CC(C)Oc1ccc(C(=O)N(Cc2ccco2)Cc2cccs2)cc1 | / | 10.7%[59 µM] | 9.0% | / | 16.0% | -19.2%
CN(C1=C(NC(=O)c2ccccc2)C(=O)c2ccccc2C1=O)C1CCS(=O)(=O)C1 (stereo not drawn) | -28.9 | ? | 50.1µM* | ? | -14.5% | ?
CN(C)C(=S)Nc1nc2ccccc2s1 | ? | -10.4%[0.501 µM] | -37.4% | 10.6µM* | ? | 3.55µM*
CCOc1ccc(-c2c(C)nn3c(C)c(C(=O)Nc4cccc(Cl)c4C)cnc23)cc1OCC | / | -1.8%[59 µM] | -14.4% | / | 16.9% | -17.7%
Cc1ccc(C(C)C)c(OCC(=O)NNC(=O)Nc2ccccc2)c1 | -5.1 | / | / | -10.7% | 4.2% | -24.7%
CCc1ccc(S(=O)(=O)N2CCCC(N3CCN(c4ccc(OC)cc4)CC3)C2)cc1 (stereo not drawn) | 1.3 | 39.8µM* | 14.1µM* | 4.7% | ? | 39.8µM*
CCOc1cccc2sc(N(CCN(C)C)C(=O)c3cc4ccccc4cc3OC)nc12 | 4.3 | 39.8µM* | ? | -14.4% | -20.4% | 44.7µM*
CCOC(=O)c1ccc(NC(=O)CSc2n[nH]c(-c3ccncc3)n2)cc1 | -10.1 | ? | 0.6% | -1.3% | 39.6% | -8.2%
FC(F)(F)c1ccc2c(c1)n(Cc1ccccc1)c1[n+]2CCCCC1 | -7.3 | 28.2µM* | ? | 2.1% | 9.2% | ?
CC(=O)c1cccc(NC(=O)Cn2ccn3nc(-c4ccccc4)cc3c2=O)c1 | / | 15.5%[59 µM] | -2.0% | / | 9.9% | -4.0%
C[C@@H]1NC(=O)[C@H](CCCN=C(N)N)NC(=O)c2cc([N+](=O)[O-])cc(I)c2NCCC[C@@H](C(N)=O)NC1=O | -28.5 | 56.2µM* | -7.8% | -28.0% | 0.8% | -18.9%
Cc1csc2nc(COc3ccc(NC(=O)C(C)C)cc3)cc(=O)n12 | / | -1.8%[59 µM] | 1.2% | / | 25.0% | -16.6%
CN(C)c1ccc(Nc2ncnc3sc4c(c23)CCCC4)cc1 | / | ? | 31.6µM* | / | 22.4µM* | 25.1µM*
Cc1cccc2sc(NC(=O)C3CCN(S(=O)(=O)c4cc([N+](=O)[O-])ccc4Cl)CC3)nc12 | ? | 7.94µM* | ? | ? | ? | 14.1µM*
SMILES | PI5P4K alpha inh | G9a inh | BAZ2B block | PLK1 PBD block | HP1b binding inh | JMJD2A Tudor
COc1cn(CC(=O)Nc2ccc(C)cc2)c(CN2CCCCC2)cc1=O | / | 8.5%[59 µM] | 4.6% | / | 35.9% | -3.0%
CC(C)N(C(=O)Cn1cc(SCC(=O)Nc2ccccc2C(F)(F)F)c2ccccc21)C(C)C | / | -7.1%[59 µM] | -14.0% | / | 49.2% | -12.5%
Cc1c(C(=O)N(Cc2ccc(N(C)C)cc2)CC2CCCO2)oc2ccccc12 (stereo not drawn) | -1.6 | 14.1µM*! | 11.2µM* | -0.4% | ? | 28.2µM*
Cc1ccc(C(C)C)cc1OCC(=O)NNC(=O)Nc1ccccc1 | 4.1 | 79.4µM* | 7.0% | -2.5% | 47.8% | -10.6%
CC1(C)C(=O)Nc2ccccc2N1C(=O)COC(=O)c1ccc(NC(N)=O)cc1 | -17.4 | 35.5µM* | -9.6% | -5.1% | 8.7% | -19.7%
Cc1ccc(NC(=O)CN(C)S(=O)(=O)c2ccc3c(c2)n(C)c(=O)c(=O)n3C)c(C)c1 | -12.1 | 2.9% | -18.4% | 21.2µM* | 6.9% | ?
O=[N+]([O-])c1ccc(Oc2ccc(F)cc2)c2ccncc12 | -3.5 | ? | 50.1µM* | -6.0% | -33.9% | ?
CCC(=O)Nc1ccc(NC(=S)NC(=O)c2cc3ccccc3o2)cc1 | -17.7 | -17.4%[59 µM] | 2.2% | ? | ? | ?
C[C@]1(OC(=O)/C=C/c2ccccc2)C[C@@H](O)[C@]2(O)C=CO[C@@H](O[C@@H]3O[C@H](CO)[C@@H](O)[C@H](O)[C@H]3O)[C@@H]21 | -5.3 | 17.8µM* | 4.2% | -2.0% | 53.6% | -7.6%
COc1cc2c(cc1OC)CN(CC(=O)Nc1ccc(C)cc1)CC2 | / | ? | -36.1% | -1.0% | 26.4% | -17.2%
CC(CNC(=O)c1ccc(C#N)cc1)NC(=O)c1ccc(C#N)cc1 (stereo not drawn) | -8.0 | 41.2%[0.501 µM] | 2.2% | -7.7% | 6.9% | -7.8%
O=C(COC(=O)/C=C/c1cccs1)Nc1nc(-c2cccc(Br)c2)cs1 | -2.7 | 18.2%[59 µM] | -1.8% | 2.7% | 35.4% | -7.7%
CC(=O)c1ccc(N=C2C(=O)Nc3ccccc32)cc1 | -3.7 | ? | 2.1% | ? | 39.7% | -14.4%
COc1ccc(Br)cc1C(=O)NC(=S)Nc1ccc(Cl)c(C(=O)O)c1 | -65.4* | 20µM* | -10.5% | 11.9µM* | ? | -21.8%
COCC(C)NCc1cccc([N+](=O)[O-])c1 (stereo not drawn) | / | 20µM* | 50.1µM* | -6.0% | ? | 3.16µM*
O=C(Nc1cccc(-c2nc3cccnc3s2)c1)c1cccnc1Cl | 6.9 | 6.2% | -23.6% | ? | 41.1% | -16.9%
CCN(CC)CCCNc1cc(C)nc2cc(-c3cccs3)nn12 | 1.5 | 44.7µM* | -37.2% | -12.1% | 28.5% | -14.7%
O=c1cnc(-c2ccc(Cl)cc2)cn1O | 0.6 | 2.1% | ? | -7.1% | 1.3% | 89.1µM*
